Reference: PubChem BioAssay AID504332 (National Center for Advancing Translational Sciences (NCATS), 2011)
The whole screen tested about 350,000 compounds, of which about 31,000 (8.9%) were called active. Where a call stands in place of a potency, no number is given. Another 15% or so got no clear call; they are omitted. Calls follow the shape of the dose curve; as a rule, active = well fitted inhibition curve with a large enough effect; inconclusive = small, poorly fitted or top-dose-only effect; inactive = no such curve, though single readings can be large or run the other way. Many of the other results were omitted from the sample, so actives are more common in it than they were.

biological target: Histone-lysine N-methyltransferase EHMT2 (Homo sapiens) (UniProt Q96KQ7); test: qHTS Assay for Inhibitors of Histone Lysine Methyltransferase G9a; conditions: G9a H3K9 monomethylation, AlphaScreen, 2 h; series mostly up to 59 µM; also: nearly all actives have a fitted effect of over 75% in size
Sequence (Q96KQ7 913-1193 limits assumed): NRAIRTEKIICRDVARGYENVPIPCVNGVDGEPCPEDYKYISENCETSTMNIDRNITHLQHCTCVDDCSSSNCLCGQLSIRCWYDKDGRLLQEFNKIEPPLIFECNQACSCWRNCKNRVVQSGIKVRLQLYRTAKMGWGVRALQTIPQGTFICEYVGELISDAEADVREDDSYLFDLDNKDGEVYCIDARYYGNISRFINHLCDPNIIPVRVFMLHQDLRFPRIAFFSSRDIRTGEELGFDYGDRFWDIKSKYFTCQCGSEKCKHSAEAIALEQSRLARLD
Text: Methylated lysines, on the N-terminal tails of histone proteins serve as epigenetic markers to recruit factors that can then modify local chromatin structure to lead to functional consequences. G9a and other members of the SUV39 family of the SET domain-containing superfamily of histone lysine methyltransferases (HMT) have been identified to specifically methylate Lys9 of histone H3 (H3K9). G9a catalyzes the mono- and di-methylation of H3K9 in mammalian euchromatic regions, where the resulting H3K9me2 is indicative of transcriptional repression. […] The inhibition of G9a will result in transcriptional activation and work synergistically with DNA methyltransferase and histone deacetylase inhibitors, to kill cancer cells. This qHTS assay for identification of G9a inhibitors is a chemiluminescence based AlphaScreen (PerkinElmer). Methylation of biotinylated-histone peptide is measured through specific antibody-based detection, in conjunction with streptavidin-coated donor and anti-IgG antibody-coated acceptor beads. The method is particularly well suited for detection of inhibitors acting by the desired histone peptide competitive mechanism and is applicable to testing other HMTs. Although AlphaScreen has significant advantages with its utility in a variety of epigenetic target assays, the primary screening data provided in this deposition should be used with caution due to the prevalence of screening artifacts. An AlphaScreen counterscreen is highly recommended to be run against any putative actives to eliminate non specific artifacts. Alternatively, one can use other AlphaScreen assays in PubChem to filter out promiscuous hits. Quinn et al. A chemiluminescence-based method for identification of histone lysine methyltransferase inhibitors. Mol Biosyst 6(5): 782-8. 2010. PMID: 20567762 [2] Baell,Holloway. New substructure filters for removal of pan assay interference compounds (PAINS) from screening libraries and for their exclusion in bioassays. J Med Chem. 53(7):2719-40. 2010. PMID: 20131845 NIH Molecular Libraries Probe Production Network [MLPCN] NIH Chemical Genomics Center [NCGC] Structural Genomics Consortium (SGC) NIH Grant: 5U54 MH084681-02
To each well of a 1,536w plate, 2ul of HMT enzyme (final 20nM) were added, using a nanoliter dispenser. The G9a- and GLP-inhibitor BIX-01294 (CID: 25150857) are used as an intraplate control, with a 16-point titration in duplicate. A Kalypsys pin-tool transferred 23nl of library compound solution in DMSO to each well. Following a 15 min incubation of enzyme with compounds at room temperature, 1ul mixture of b-H3K9 peptide substrate (final 500nM) and SAM cofactor (final 20uM) were added. Reactions were allowed to proceed at room temperature for 2 hours. Methylated b-H3K9 peptide product was detected with 0.5 ug/mL rabbit polyclonal anti-monomethyl histone H3K9 antibody (Abcam Inc., Cambridge, MA) and 20 ug/mL each streptavidin-coated donor and anti-rabbit IgG acceptor AlphaScreen beads. Antibody and beads were added in a 1ul dispense, for a final volume of 4ul, and plates were incubated, protected from the light, for 10 min at room temperature. Microplates were then read on an EnVision multilabel plate reader using the 1,536 plate HTS AlphaScreen aperture (excitation time 80 ms, measurement time 240 ms).
Potency is read from the fitted curve at half-maximal effect.

SMILES	Potency	activity, negative = inhibition
Cc1ccc(C(c2nnnn2C(C)(C)C)N2CCc3ccccc3C2)cc1 (stereo not drawn)	inactive	–
CN1CCN(S(=O)(=O)c2ccc3[nH]cc(C(=O)O)c(=O)c3c2)CC1	56.2 µM (active)	–
COC(=O)c1ccc(NC(=O)CSc2nnc(-c3ccncc3)n2C)cc1	inactive	–
Cn1c(SCC(=O)Nc2nccs2)nnc1-c1cccnc1	inactive	–
Cc1ccc2c(=O)c(C(=O)c3cccc(Cl)c3)cn(CC(=O)NCc3ccccc3)c2n1	inactive	–
CCOC(=O)c1cc(NC(=O)c2ccc(F)cc2)c(=O)n2c1oc1ccccc12	inactive	–
C=C1c2c(Cl)ccc(O)c2C(O)=C2C(=O)[C@]3(O)C(O)=C(C(N)=O)C(=O)[C@@H](N(C)C)[C@@H]3[C@@H](O)C12 (stereo partly drawn)	7.94 µM (active)	–
COc1ccc(CCNC(=O)CCCn2c(=O)c3ccccc3n(Cc3ccc(C)cc3)c2=O)cc1OC	inactive	–
C=CCn1c(SCn2nnc3ccccc3c2=O)nnc1-c1ccc(Cl)cc1	44.7 µM (active)	–
O=C(CCn1c(=S)[nH]c2cc3c(cc2c1=O)OCO3)NCc1ccc(Cl)cc1	inactive	–
CC(=O)Nc1cc(C(=O)O)ccc1S(=O)(=O)c1ccc(Cl)cc1	50.1 µM (active)	–
Cc1csc(=Nc2ccccc2)n1CCO	28.2 µM (active)	–
O=C(COC(=O)c1cc([N+](=O)[O-])ccc1NCc1ccccc1)NC1CCCCC1	inactive	–
O=C(Nc1cccc2cccnc12)c1cccc2c(Br)cccc12	inactive	–
O=C(NCC1CCCO1)c1ccc(S(=O)(=O)Nc2ccc(F)cc2)cc1 (stereo not drawn)	–	-38.7% [at 102 µM] (inactive)
Cc1cc(S(=O)(=O)N2CCOCC2)ccc1OCC(=O)Nc1cccc(C(F)(F)F)c1	inactive	–
CN(C(=O)CSc1nc2ccc(NC(=O)COc3ccccc3)cc2s1)c1ccccc1	inactive	–
COc1ccc(-c2cn3nc(N4CCCC(C(=O)NCCCOC(C)C)C4)sc3n2)cc1 (stereo not drawn)	inactive	–
Cc1ccc(C(=O)N2c3ncnn3C3(CCCCC3)[C@@H]3CCCC[C@@H]32)cc1	inactive	–
COc1cc(NC(=S)N2CCCC(C)C2)cc(OC)c1OC (stereo not drawn)	50.1 µM (active)	–
C[C@H](NC(=O)c1ccccc1)C(=O)OCC(=O)c1c[nH]c2ccccc12	inactive	–

SMILES	Potency	activity, negative = inhibition
CCOC(=O)C1CCN(c2nc3c(S(=O)(=O)c4ccc(CC)cc4)nnn3c3ccc(Cl)cc23)CC1	inactive	–
COc1ccc(CCNC(=O)c2c3c(nc4ccccc24)C(=O)N(C2CCCCC2)C3)cc1OC	inactive	–
CCC(C)Sc1nc2c(c(=O)[nH]c(=O)n2C)n1CC(O)COc1cccc2ccccc12 (stereo not drawn)	7.94 µM (active)	–
O=Cc1cn(Cc2ccccc2)nc1-c1cccnc1	–	-15.5% [at 102 µM] (inactive)
CCCCOC(=O)/C(C#N)=C/c1ccc(-c2cccc(C(F)(F)F)c2)o1	inactive	–
O=C(C[n+]1ccccc1)N/N=C/c1ccc(O)cc1	inactive	–
Cc1cccc(Cn2c(=O)n(CCC(=O)NCCc3ccc(Cl)cc3)c(=O)c3sccc32)c1	inactive	–
COc1cccc(CNC(=O)c2ccc3c(c2)sc2nc(-c4cccc(OC)c4)cn23)c1	inactive	–
Cc1cccc(NC(=S)NCc2ccc3[nH]c4c(c3c2)CCCC4)c1	39.8 µM (active)	–
COc1ccc2[nH]c(C(=O)N/N=C/c3cc(OC)c(OC)c(OC)c3)cc2c1	inactive	–
Cc1ccc(NC(=O)Nc2sc3nc4n(c(=O)c3c2C)CCC(C)CC4)c(Cl)c1 (stereo not drawn)	inactive	–
COC(=O)C1(C)NC(c2ccc(C)cc2)C2C(=O)N(c3ccc(F)cc3)C(=O)C21 (stereo not drawn)	inactive	–
CN(CC1CCCN(CCc2cccc(C(F)(F)F)c2)C1)C(=O)c1ccc2nc[nH]c2c1 (stereo not drawn)	inactive	–
O=c1c2ccccc2c(-c2ccc(F)cc2)nn1-c1ccc(C(F)(F)F)cc1	inactive	–
CCc1cccc(NC(=O)Cn2nc(CC)n3c(cc4cc(C)ccc43)c2=O)c1	inactive	–
COc1ccc2oc(C(=O)NCC(Cc3ccccc3)N(C)C)c(C)c2c1 (stereo not drawn)	inactive	–
CCCOc1ccc(N/C=C/C(=O)C(C)(C)C)cc1	inactive	–
COCCNS(=O)(=O)c1cc(-c2nn3c(C)nnc3c3ccccc23)ccc1C	inactive	–
O=C(NNC(=O)c1cccnc1)Nc1ccccc1	–	-81.4% [at 2.33 µM] (inactive)
CC(=O)Nc1ccc(S(=O)(=O)Nc2cc(C)cn(Cc3ccc(C)cc3)c2=O)cc1	44.7 µM (active)	–
CCOc1ccc(NC(=O)c2c(NC(=O)Cc3ccccc3)sc3c2CCC(C)C3)cc1 (stereo not drawn)	2 µM (active)	–

SMILES	Potency	activity, negative = inhibition
Cc1cc(-c2ccc(C)c(S(=O)(=O)NCCCN(Cc3ccccc3)C(C)C)c2)on1	inactive	–
COc1ccc(NC(=S)Nc2ccc(S(N)(=O)=O)cc2)c(C)c1	–	-45.2% [at 102 µM] (inactive)
O=C(C1CCC1)N1CCN(S(=O)(=O)c2ccc([N+](=O)[O-])cc2)CC1	–	-3.47% [at 12.7 µM] (inactive)
Cc1ccc(NC(=O)CN(C)C(=O)COC(=O)C(C)(C)Oc2ccc(Cl)cc2)cc1	inactive	–
CCOc1cc(C2c3c(-c4ccc(Br)cc4)n[nH]c3C(=O)N2c2ccc(Cl)cc2)ccc1O (stereo not drawn)	inactive	–
Cc1ccc(CC2(O)CCN(CCOc3ccc(O)cc3)CC2)cc1	inactive	–
Cc1cccc(OCCSc2nc3ccc(NC(=O)COc4ccccc4C)cc3s2)c1	inactive	–
CCC(CC)c1nnc(NC(=O)C2CCN(C(=O)c3ccco3)CC2)s1	3.98 µM (active)	–
CC1CCCCC12NC(=O)N(CC(=O)Nc1ccc(S(=O)(=O)Nc3ncccn3)cc1)C2=O (stereo not drawn)	–	-10.5% [at 12.7 µM] (inactive)
COc1ccc(CC(NC(C)=O)C(=O)NC2CCN(C(=O)c3ccc(Cl)cc3)CC2)cc1 (stereo not drawn)	–	-11.3% [at 102 µM] (inactive)
COC(=O)c1ccc(C(=O)OC)c(NC(=S)N2CCN(c3ccc(F)cc3)CC2)c1	44.7 µM (active)	–
Cc1cc(=O)n2nc(N3CCCC(C(=O)NCCC4=CCCCC4)C3)sc2n1 (stereo not drawn)	–	4.22% [at 12.7 µM] (inactive)
C[C@H](NC(=O)OC(C)(C)C)c1nnc(SCC(N)=O)o1	inactive	–
CC1CCCN(c2cc3c(cc2F)c(=O)c(S(=O)(=O)c2cccc(Cl)c2)cn3Cc2ccccc2)C1 (stereo not drawn)	inactive	–
Cc1cc(Br)ccc1NC(=O)Cn1cnc2sc(C)c(S(=O)(=O)N3CCN(C)CC3)c2c1=O	inactive	–
CCn1c(SCC(=O)NCc2ccco2)nnc1-c1ccc(N)cc1	inactive	–
CCCCSc1nnc(-c2ccc(NC(=O)CC)cc2)n1C	50.1 µM (active)	–
C=CCNC(=S)N1CCc2[nH]c3ccccc3c2C1	–	0.317% [at 102 µM] (inactive)
CCOC(=O)c1c(C)[nH]c(C)c1S(=O)(=O)N(C)CC(=O)N1CCN(c2ccccc2)CC1	inactive	–
O=C(Nc1ccc(-c2nc3cc(NC(=O)c4ccccc4Cl)ccc3o2)cc1)c1ccccc1Cl	inactive	–
CCC1CCCCN1S(=O)(=O)c1ccc(NC(=O)c2cc(=O)c3ccccc3o2)cc1 (stereo not drawn)	inactive	–
